Experimental data from PubChem BioAssay (EPA / NIEHS).
Activity calls are given as the source filed them. Rule for the calls: active = hit-call score of the fitted dose curve at least 0.9, where 1 is the maximum; inactive = score below 0.9.

What was measured:
[1] = APR_HepG2_NuclearSize_72hr: Apredica 72-hour HepG2 Assay for Nuclear Size (AID 2282925); conditions: high-content imaging, actives raise or lower the signal
How it was run: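 Nuclear size was read by high-content imaging of Hoechst 33342 stain after formaldehyde fixation. Compounds ran 72 h on HepG2 at 0.39 to 200 uM, with final DMSO 0.5% v/v. Curves fitted both directions relative to DMSO control.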

[2] = ATG_CRE_CIS: Attagene CIS-FACTORIAL HepG2 Assay for human cAMP Responsive Element (CRE) binding protein 3 (AID 2282926); conditions: HepG2 CRE cis-reporter, Attagene multiplexed mRNA; actives raise or lower the signal
How it was run: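 Cells carrying cis-regulated reporter constructs respond through their own endogenous factors. After 24 h treatment, RNA is reverse-transcribed, amplified, labelled and sized by capillary electrophoresis; up- and down-regulation are both scored against vehicle.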

[3] = biological target: CCAAT/enhancer-binding protein beta (Homo sapiens) (UniProt P17676); test: ATG_C_EBP_CIS: Attagene CIS-FACTORIAL HepG2 Assay for human CCAAT/Enhancer Binding Protein (C/EBP) beta (AID 2282927); conditions: HepG2 Attagene cis-factorial transcription factor reporter; actives raise or lower the signal
Chain of CCAAT/enhancer-binding protein beta (Homo sapiens) (P17676 whole entry, looked up, the tested form may be a part): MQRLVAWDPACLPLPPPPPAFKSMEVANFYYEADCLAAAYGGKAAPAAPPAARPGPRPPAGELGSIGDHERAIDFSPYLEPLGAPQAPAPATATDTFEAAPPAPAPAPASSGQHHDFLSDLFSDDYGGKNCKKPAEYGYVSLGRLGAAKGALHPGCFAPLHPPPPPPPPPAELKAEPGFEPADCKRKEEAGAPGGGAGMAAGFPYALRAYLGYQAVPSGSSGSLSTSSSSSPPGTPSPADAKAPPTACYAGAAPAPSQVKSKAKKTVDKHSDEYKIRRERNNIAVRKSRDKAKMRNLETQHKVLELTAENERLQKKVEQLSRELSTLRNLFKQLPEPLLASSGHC
How it was run: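 Endogenous C/EBPb-driven reporter transcripts measured in transfected human HepG2 cells at 24 h via RT-PCR and capillary electrophoresis of labelled fragments. Activity fitted in both directions relative to DMSO baseline.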

[4] = ATG_CMV_CIS: Attagene CIS-FACTORIAL HepG2 Assay for human CMV (Internal Marker) (AID 2282928); conditions: HepG2 CMV promoter reporter, transcription factor profiling; actives raise or lower the signal;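 note: endpoint acts as a background internal control marker rather than a target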
How it was run: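 Bidirectional fits against DMSO are applied to reporter mRNA, read by RT-PCR with capillary electrophoresis, from HepG2 cells exposed 24 h. The endpoint serves as an internal CMV background marker within the cis-factorial reporter panel.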

[5] = ATG_DR4_LXR_CIS: Attagene CIS-FACTORIAL HepG2 Assay for human Liver X Receptor (LXR), DR4 submotif (AID 2282929); conditions: HepG2 Attagene DR4 cis-reporter, mRNA transcription; actives raise or lower the signal
How it was run: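 Endogenous factor activity at a DR4 cis-element is read as reporter mRNA in transiently transfected HepG2 cells. Exposure lasts 24 h; transcripts are amplified, fluorescently labelled and sized by capillary electrophoresis, with DMSO as baseline.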

[6] = biological target: Aryl hydrocarbon receptor (Homo sapiens) (UniProt P35869); test: ATG_Ahr_CIS: Attagene CIS-FACTORIAL HepG2 Assay for human Aryl Hydrocarbon Receptor (Ahr) (AID 2282930); conditions: HepG2 AhR cis-factorial reporter transcription; actives raise or lower the signal
Chain of Aryl hydrocarbon receptor (Homo sapiens) (P35869 whole entry, looked up): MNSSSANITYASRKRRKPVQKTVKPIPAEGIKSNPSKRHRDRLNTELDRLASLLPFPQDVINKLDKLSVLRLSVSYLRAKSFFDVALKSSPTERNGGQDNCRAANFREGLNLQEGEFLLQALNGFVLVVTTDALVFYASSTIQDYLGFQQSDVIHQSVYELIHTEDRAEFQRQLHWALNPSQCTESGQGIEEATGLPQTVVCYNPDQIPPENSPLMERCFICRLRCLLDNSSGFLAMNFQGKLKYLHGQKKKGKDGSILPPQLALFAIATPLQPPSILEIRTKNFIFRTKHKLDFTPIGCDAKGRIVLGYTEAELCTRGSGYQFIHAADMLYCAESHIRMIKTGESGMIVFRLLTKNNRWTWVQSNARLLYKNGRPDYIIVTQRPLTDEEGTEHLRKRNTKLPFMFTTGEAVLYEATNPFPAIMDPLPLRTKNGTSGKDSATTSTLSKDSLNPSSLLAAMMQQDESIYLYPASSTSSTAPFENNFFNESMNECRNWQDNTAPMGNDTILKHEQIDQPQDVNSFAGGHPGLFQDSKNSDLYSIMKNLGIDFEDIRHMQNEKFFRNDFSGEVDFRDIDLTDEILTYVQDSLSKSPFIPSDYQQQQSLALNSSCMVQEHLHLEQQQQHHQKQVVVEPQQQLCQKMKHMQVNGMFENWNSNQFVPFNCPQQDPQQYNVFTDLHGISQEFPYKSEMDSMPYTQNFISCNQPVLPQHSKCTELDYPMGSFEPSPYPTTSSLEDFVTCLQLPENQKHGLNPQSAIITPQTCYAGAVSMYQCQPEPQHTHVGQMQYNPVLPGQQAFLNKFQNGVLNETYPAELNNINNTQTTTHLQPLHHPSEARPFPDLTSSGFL
How it was run: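 Reporter mRNA levels, quantified by RT-PCR and fluorescent capillary electrophoresis, reflect endogenous AhR transcriptional activity in HepG2 cells carrying transfected cis-promoter reporter constructs. Readout at 24 h post-dose; gain or loss fitted against DMSO baseline.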

[7] = ATG_AP_1_CIS: Attagene CIS-FACTORIAL HepG2 Assay for human Activator Protein 1 (AP-1) (AID 2282931); conditions: HepG2 Attagene cis-factorial AP-1 reporter mRNA; actives raise or lower the signal
How it was run: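 Fluorescence of labelled PCR fragments separated by capillary electrophoresis gives reporter mRNA levels. HepG2 with transfected cis-regulated reporter units, 24 h exposure; DMSO serves as baseline for bidirectional curve fits.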

[8] = biological target: Transcription factor E2F1 (Homo sapiens) (UniProt Q01094); test: ATG_E2F_CIS: Attagene CIS-FACTORIAL HepG2 Assay for human E2F Transcription Factor 1 (AID 2282935); conditions: HepG2 Attagene cis-reporter, E2F reporter RNA transcripts; actives raise or lower the signal
Chain of Transcription factor E2F1 (Homo sapiens) (Q01094 whole entry, looked up): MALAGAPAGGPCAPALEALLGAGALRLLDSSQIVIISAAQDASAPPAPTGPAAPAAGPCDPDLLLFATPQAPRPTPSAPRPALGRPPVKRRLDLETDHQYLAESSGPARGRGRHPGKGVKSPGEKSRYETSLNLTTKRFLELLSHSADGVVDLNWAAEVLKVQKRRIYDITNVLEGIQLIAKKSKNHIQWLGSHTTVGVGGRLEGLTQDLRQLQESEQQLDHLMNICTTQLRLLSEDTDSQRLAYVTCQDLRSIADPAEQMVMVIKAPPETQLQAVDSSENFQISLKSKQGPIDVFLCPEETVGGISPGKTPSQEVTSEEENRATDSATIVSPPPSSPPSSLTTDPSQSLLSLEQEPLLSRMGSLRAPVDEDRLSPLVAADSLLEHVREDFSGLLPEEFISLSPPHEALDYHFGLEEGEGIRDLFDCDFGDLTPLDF
How it was run: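 Gain or loss of reporter transcript, fitted against DMSO, reflects E2F1-driven transcription. Transiently transfected HepG2 dosed 24 h before RNA isolation. Quantified by fluorescent RT-PCR products separated by capillary electrophoresis.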

[9] = ATG_E_Box_CIS: Attagene CIS-FACTORIAL HepG2 Assay for human Enhancer Box (E-box) (AID 2282936); conditions: HepG2 E-box cis-reporter transcription, actives raise or lower the signal
How it was run: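 E-box-driven reporter transcripts measured in transiently transfected HepG2 after 24 h exposure: RNA reverse-transcribed, PCR-amplified, fluorescently labelled, digested and resolved by capillary electrophoresis. Gain or loss relative to DMSO.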

[10] = ATG_M_61_CIS: Attagene CIS-FACTORIAL HepG2 Assay for M61 Transcription Factor (Internal Marker) (AID 2282937); conditions: HepG2 Attagene CIS-FACTORIAL M61 internal marker reporter; actives raise or lower the signal
How it was run: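 This endpoint serves as an internal background control within a multiplexed HepG2 cis-reporter panel. Cells are exposed for 24 h; reporter mRNA is amplified, fluorescently labelled and sized by capillary electrophoresis, with DMSO as negative control.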

[11] = ATG_EGR_CIS: Attagene CIS-FACTORIAL HepG2 Assay for human Early Growth Response 1 (EGR1) (AID 2282938); conditions: HepG2 Attagene CIS-FACTORIAL EGR reporter mRNA; actives raise or lower the signal
How it was run: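 HepG2, transient MRTU transfection (cis promoters), 24 h compound. RNA → RT (oligo-dT) → PCR → 6-FAM labelling → HpaI cut → CE fluorescence. Bidirectional fit, DMSO baseline.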

[12] = ATG_M_19_CIS: Attagene CIS-FACTORIAL HepG2 Assay for M19 Transcription Factor (Internal Marker) (AID 2282939); conditions: HepG2 Attagene CIS-FACTORIAL M19 internal marker reporter; actives raise or lower the signal
How it was run: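 Transfect HepG2 with MRTU reporter library → dose chemical, 24 h → isolate total RNA, reverse-transcribe with oligo(dT) → PCR, 6-FAM label, HpaI cut (2 h, 37 C) → capillary electrophoresis. Bidirectional fit vs DMSO.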

[13] = ATG_ERE_CIS: Attagene CIS-FACTORIAL HepG2 Assay for Estrogen Response Element (ERE) (AID 2282940); conditions: HepG2 ERE cis-reporter, Attagene RNA transcript; actives raise or lower the signal
How it was run: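 Transient MRTU transfection of human HepG2; cis-element promoters; 24 h dosing; total RNA → RT (oligo dT) → PCR → 6-FAM primer extension → HpaI digest → CE fluorescence. Bidirectional fit, DMSO baseline.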

[14] = ATG_Ets_CIS: Attagene CIS-FACTORIAL HepG2 Assay for human Erythroblast Transformation Specific (ETS) (AID 2282941); conditions: HepG2 ETS cis-reporter transcription, actives raise or lower the signal
How it was run: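 Endogenous transcription factor activity read as reporter mRNA via RT-PCR and capillary electrophoresis, with gain or loss fitted bidirectionally against DMSO. Human HepG2 liver cells, transiently transfected CIS reporter constructs, 24 h exposure.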

[15] = biological target: Hepatocyte nuclear factor 3-beta (Homo sapiens) (UniProt Q9Y261); test: ATG_FoxA2_CIS: Attagene CIS-FACTORIAL HepG2 Assay for human Forkhead box A2 (FOXA2) (AID 2282942); conditions: HepG2 cis-reporter transcription factor activity, 24 h; actives raise or lower the signal
Chain of Hepatocyte nuclear factor 3-beta (Homo sapiens) (Q9Y261 whole entry, looked up): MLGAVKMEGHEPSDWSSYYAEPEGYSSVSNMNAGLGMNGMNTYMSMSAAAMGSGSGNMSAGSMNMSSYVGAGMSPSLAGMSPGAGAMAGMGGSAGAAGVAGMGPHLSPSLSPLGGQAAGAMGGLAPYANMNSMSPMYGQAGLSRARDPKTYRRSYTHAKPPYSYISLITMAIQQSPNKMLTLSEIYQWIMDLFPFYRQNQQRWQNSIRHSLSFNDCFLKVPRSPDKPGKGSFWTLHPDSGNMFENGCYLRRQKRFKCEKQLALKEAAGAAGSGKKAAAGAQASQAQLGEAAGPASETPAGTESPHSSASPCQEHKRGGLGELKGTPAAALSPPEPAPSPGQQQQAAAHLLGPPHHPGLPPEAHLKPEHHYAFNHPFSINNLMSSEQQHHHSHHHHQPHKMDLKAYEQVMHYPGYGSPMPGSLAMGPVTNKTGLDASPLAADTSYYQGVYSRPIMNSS
How it was run: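 Cells: HepG2, transient multiplex reporter transfection. Exposure 24 h. Detection: reporter-specific RT-PCR, fluorescent labelling, restriction digest, capillary electrophoresis. Analysis: bidirectional curve fit, DMSO as negative control.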

[16] = ATG_FoxO_CIS: Attagene CIS-FACTORIAL HepG2 Assay for human Forkhead box O (FoxO) (AID 2282943); conditions: HepG2 Attagene cis-reporter, FoxO element, mRNA; actives raise or lower the signal
How it was run: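 Endogenous transcription factor activity read from multiplexed cis-promoter reporter transcripts in transiently transfected HepG2, 24 h after dosing. Reporter RNA measured via RT-PCR plus capillary electrophoresis of FAM-labeled products; gain or loss relative to DMSO.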

[17] = ATG_GATA_CIS: Attagene CIS-FACTORIAL HepG2 Assay for human GATA Binding Protein (AID 2282944); conditions: HepG2 GATA cis-element reporter, Attagene multiplex mRNA; actives raise or lower the signal
How it was run: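 Transient MRTU transfection, HepG2, 24 h compound exposure. Total RNA → oligo(dT) RT → PCR → 6-FAM primer extension → HpaI cut → CE. Bidirectional fit vs DMSO.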

[18] = ATG_AP_2_CIS: Attagene CIS-FACTORIAL HepG2 Assay for human Activator Protein 2 (AP-2) (AID 2282932); conditions: HepG2 AP-2 cis-reporter, Attagene transcription factor profiling; actives raise or lower the signal
How it was run: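 Endogenous transcription factor activity is reported through transfected multiplex reporter constructs in HepG2, after 24 h of compound exposure. Transcripts were quantified by RT-PCR and capillary electrophoresis of fluorescent fragments. Bidirectional fit against DMSO.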

[19] = ATG_BRE_CIS: Attagene CIS-FACTORIAL HepG2 Assay for human Bone Morphogenetic Protein (BMP) Response Element (BRE) (AID 2282933); conditions: HepG2 BMP response element reporter, Attagene transcription factor profiling; actives raise or lower the signal
How it was run: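 Transient MRTU transfection of human HepG2 liver cells; 24 h compound treatment; total RNA isolated, reverse-transcribed, PCR-amplified, 6-FAM labelled, HpaI-cut, capillary electrophoresis. DMSO = negative control/baseline, bidirectional fit.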

[20] = biological target: Retinoic acid receptor alpha (Homo sapiens) (UniProt P10276); test: ATG_DR5_RAR_CIS: Attagene CIS-FACTORIAL HepG2 Assay for human Retinoic Acid Receptor Alpha (RARE), DR5 submotif (AID 2282934); conditions: HepG2 Attagene cis-factorial RARE DR5 reporter, mRNA; actives raise or lower the signal;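 for AC50: reporter responds to endogenous RAR alpha beta and gamma in HepG2 not RARA alone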
Chain of Retinoic acid receptor alpha (Homo sapiens) (P10276 whole entry, looked up): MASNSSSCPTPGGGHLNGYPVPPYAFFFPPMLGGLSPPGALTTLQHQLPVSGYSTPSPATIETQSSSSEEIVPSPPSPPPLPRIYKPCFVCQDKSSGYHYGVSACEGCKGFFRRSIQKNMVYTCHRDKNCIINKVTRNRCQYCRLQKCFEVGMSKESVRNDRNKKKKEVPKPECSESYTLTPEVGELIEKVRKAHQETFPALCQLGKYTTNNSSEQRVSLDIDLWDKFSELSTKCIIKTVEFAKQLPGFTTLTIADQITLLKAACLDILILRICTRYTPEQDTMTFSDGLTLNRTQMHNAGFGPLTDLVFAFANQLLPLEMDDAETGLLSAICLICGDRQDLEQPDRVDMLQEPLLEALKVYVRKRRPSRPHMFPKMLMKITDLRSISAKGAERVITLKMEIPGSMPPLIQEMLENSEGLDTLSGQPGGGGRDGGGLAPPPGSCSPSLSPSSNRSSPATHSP
How it was run: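 Reporter transcripts from a DR5-regulated unit, measured via RT-PCR plus capillary electrophoresis, reflect endogenous RAR activity in transiently transfected human HepG2 liver cells. Exposure lasted 24 h; gain or loss of signal scored against DMSO.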

Measured: AC50

NS(=O)(=O)c1cc2c(cc1Cl)NCNS2(=O)=O
not listed: [18] | [19] | [20]
inactive: all other assays above

CCCCCCC(=O)OCC
active: [13] 34.7 µM
not listed: [7]
inactive: all other assays above

COc1ccc(S(=O)(=O)N2C(=O)[C@@](c3ccccc3OC)(N3C[C@H](O)C[C@H]3C(=O)N(C)C)c3cc(Cl)ccc32)c(OC)c1
active: [1] 130 µM | [2] 87.9 µM | [5] 26.1 µM | [6] 29.9 µM | [11] 36.7 µM | [14] 83.5 µM | [15] 132 µM
not listed: [7] | [19]
inactive: all other assays above

CCCc1cc(=O)[nH]c(=S)[nH]1
active: [6] 63.9 µM | [13] 4.56 µM
not listed: [7] | [19]
inactive: all other assays above

CCCCN(CCCC)CCCC
not listed: [7] | [19] | [20]
inactive: all other assays above

COc1cc(C=O)ccc1O
active: [20] 31.1 µM
not listed: [6] | [18]
inactive: all other assays above

Nc1nc(N)c2nc(CNc3ccc(C(=O)N[C@@H](CCC(=O)O)C(=O)O)cc3)cnc2n1
active: [4] 0.00818 µM
not listed: [7] | [19]
inactive: all other assays above
